# In PubChem BioAssay (Tox21):
# Several values for one entry are separate records, joined by “and”; a condition that tells them apart may be missing. Equal entries are not always repeated. Records with an inconclusive call do not appear. Where a call stands in place of a potency, no number is given. Where a structure was tested more than once in an assay, its records may differ in their call. Activity calls are given as the source filed them. The call rests on the fitted dose curve; in most records, active means well fitted curve in the direction sought with a large enough effect in the repeat runs; inconclusive means weak or mixed curves; inactive means no such curve, though single readings can be large; an effect the other way counts as inactive or inconclusive.
# Test: A CellTox Green Cytotoxicity Assay to monitor cytotoxicity in HepG2 cells - 40 hour (AID 1224879); further: nearly all actives have a fitted effect of over 40% in size; further: potency means the concentration at half of the fitted maximal effect
# Conditions: CellTox Green fluorescence; series mostly up to 76.8 µM
# Procedure, shortened: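 HepG2 cells were seeded together with the CellTox Green dye at 600 cells/well, left 5 h at 37 C/5% CO2, then given compounds in DMSO. Fluorescence from dye bound to dead-cell DNA was read repeatedly over 40 h of treatment at 37 C.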
row,Structure (SMILES),Potency
1,C=CCOC(Cn1ccnc1)c1ccc(Cl)cc1Cl (stereo not drawn),49.1 µM (active)
2,C1CCC(NC2CCCCC2)CC1,inactive
3,O=C(O)COc1ccc(Cl)cc1Cl,inactive
4,CC(=O)[O][Hg][c]1ccccc1,1.22 µM (active) and 1.95 µM (active) and 1.07 µM (active)
5,C[N+](C)(C)Cc1ccccc1,inactive
6,CCC[N+]1(C)CCCC1,inactive
7,CCCC[N+]1(C)CCCC1,inactive
8,Cc1cc(-c2ccc(N)c(C)c2)ccc1N,inactive and 43.6 µM (active)
9,OCCOc1ccccc1,inactive
10,Nc1ccc(Cl)cc1,inactive
11,COc1ccc(N)cc1,inactive and 245 nM (active)
12,CCCC[n+]1ccccc1,inactive
13,CCCC[n+]1ccc(C)cc1,inactive and 48.7 µM (active)
14,O=C(O)C(Cl)(Cl)Cl,inactive
15,CCCC[n+]1cccc(C)c1,inactive
16,CCC[N+]1(C)CCCCC1,inactive
17,Nc1ccccc1,inactive
18,Nc1ccc(-c2ccc(N)cc2)cc1,48.4 µM (active) and inactive
19,Cc1cc(Cl)ccc1N,inactive and 38.9 µM (active)
20,CCCC[n+]1ccccc1C,inactive
21,CCCCCCCCCCn1cc[n+](C)c1,44.1 µM (active) and 48.9 µM (active)
22,COCC(=O)N(c1c(C)cccc1C)C(C)C(=O)OC (stereo not drawn),inactive
23,CCCCn1cc[n+](C)c1,inactive
24,CC(=O)O,inactive
25,CCCCCCCCCCCCCC[P+](CCCCCC)(CCCCCC)CCCCCC,12.4 µM (active) and 17.5 µM (active) and 48.9 µM (active)
26,O=c1nc(O)n(Cl)c(=O)n1Cl,inactive
27,CCCCCCCCCCCCOS(=O)(=O)O,49 µM (active) and inactive
28,CCCCCCn1cc[n+](C)c1,inactive
29,COP(=O)(OC)C(O)C(Cl)(Cl)Cl (stereo not drawn),inactive
30,CCCCCCCCn1cc[n+](C)c1,inactive

# Test: qHTS RealTime-Glo MT Cell Viability Assay in HEK293 cells - 0 hour (AID 1224880); further: top concentration of the series differs between compounds; nearly all actives have a fitted effect of over 45% in size
# Conditions: RealTime-Glo luminescence; series mostly up to 76.8 µM
# Procedure, shortened: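 HEK293 cells mixed with RealTime-Glo reagents (NanoLuc plus cell-permeant prosubstrate) at 600 cells/well, preincubated 5 h at 37 C/5% CO2, then given 23 nL compound in DMSO. Nonlytic luminescence from viable cells was read at 0, 8, 16, 24, 32 and 40 h.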
row,Structure (SMILES),outcome
1,C=CCOC(Cn1ccnc1)c1ccc(Cl)cc1Cl (stereo not drawn),inactive
2,C1CCC(NC2CCCCC2)CC1,inactive
3,O=C(O)COc1ccc(Cl)cc1Cl,inactive
4,CC(=O)[O][Hg][c]1ccccc1,inactive
5,C[N+](C)(C)Cc1ccccc1,inactive
6,CCC[N+]1(C)CCCC1,inactive
7,Oc1cccc2cccnc12,inactive
8,CCCC[N+]1(C)CCCC1,inactive
9,Cc1cc(-c2ccc(N)c(C)c2)ccc1N,inactive
10,OCCOc1ccccc1,inactive
11,Nc1ccc(Cl)cc1,inactive
12,COc1ccc(N)cc1,inactive
13,CCCC[n+]1ccccc1,inactive
14,CCCC[n+]1ccc(C)cc1,inactive
15,O=C(O)C(Cl)(Cl)Cl,inactive
16,CCCC[n+]1cccc(C)c1,inactive
17,CCC[N+]1(C)CCCCC1,inactive

row,Structure (SMILES),outcome
1,Nc1ccccc1,inactive
2,Nc1ccc(-c2ccc(N)cc2)cc1,inactive
3,Cc1cc(Cl)ccc1N,inactive
4,CCCC[n+]1ccccc1C,inactive
5,CCCCCCCCCCn1cc[n+](C)c1,inactive
6,CCCCCCCCCCCCn1cc[n+](C)c1,inactive
7,COCC(=O)N(c1c(C)cccc1C)C(C)C(=O)OC (stereo not drawn),inactive
8,Oc1ccccc1-c1ccccc1,inactive
9,CCCCn1cc[n+](C)c1,inactive
10,CC(=O)O,inactive
11,CCCCCCCCCCCCCC[P+](CCCCCC)(CCCCCC)CCCCCC,inactive
12,O=c1nc(O)n(Cl)c(=O)n1Cl,inactive
13,CCCCCCCCCCCCOS(=O)(=O)O,inactive
14,CCCCCCn1cc[n+](C)c1,inactive
15,COP(=O)(OC)C(O)C(Cl)(Cl)Cl (stereo not drawn),inactive
16,CCCCCCCCn1cc[n+](C)c1,inactive
